In the library only some 2.8% were active in any assay of this set; here they are far more common.
EWS-Fli block – EWS/Fli-driven NR0B1 reporter inhibitors, primary screen, A673 cells, NR0B1 luciferase, luminescence, MLPCN library. 0.67% of 350,000 active. AID 651661, 2012. inhibition, % at 12.6 µM. viability-normalised;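 active = mean inhibition of at least 50% after viability correction, with every replicate also passing that limit; inconclusive = mean reaches 50% but only one of two replicates passes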;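 also: firefly luciferase signal divided by Alamar Blue viability fluorescence both relative to DMSO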
TROY signal inh – inhibitors of TROY-driven NF-kB signaling, primary screen, Q293 LMP1-TROYcd cells, NF-kB luciferase, uHTS. Q293 LMP1-TROYcd NF-kB luciferase reporter, 4 h. inhibition, % at 10 µM. 0.98% of 360,000 active;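 active = compounds whose plate-normalised and pattern-corrected inhibition of the luciferase reporter signal at the single screening dose is 50% or more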
PAX8 inh HTS – inhibitors of PAX8-driven TPO luciferase reporter, primary screen, RMG-I cells, single concentration | 1.2% of 360,000 active | SteadyGlo, 24 h | inhibition, % at 12.6 µM;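 active = mean replicate inhibition at least 60% with every replicate also reaching 60%; inconclusive = only one of the two criteria is met; inactive = mean below 60% and not all replicates reaching 60%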;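 also: luciferase light reporting Pax8 driven TPO promoter activity; plate controls were median of neutral control wells for no effect and mitoxantrone controls for full effect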
TWEAK-Fn14 inh – inhibitors of TWEAK-Fn14 signaling, primary screen, luciferase reporter cells, uHTS; TWEAK-stimulated Fn14 reporter cells, luciferase luminescence, 8 h; inhibition, % at 10 µM; 2% of 360,000 active; in the data active = inhibition above about 50%
LGR2 inh – inhibitors of bursicon-induced LGR2 CRE-luciferase signal, primary screen, cell-based, HEK293, CRE-luciferase reporter, bursicon stimulation; AID 720647, 2013; bursicon-stimulated, 4 h; inhibition, % at 9.99 µM; 0.35% of 380,000 active; Drosophila bursicon receptor LGR2 (rickets);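 active = drop in luminescence signal, shown as inhibition above about 50% in the replicate tests, limit read from the data, passing the limit was not always enough; inconclusive = probably only some replicates passing the limit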;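 also: agonist challenge used bursicon conditioned medium at about half maximal strength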
* hit, by the source's call; ? = inconclusive; . = no result shown; ! = not active in a repeat.

SMILES	EWS-Fli block	TROY signal inh	PAX8 inh HTS	TWEAK-Fn14 inh	LGR2 inh
CCN1[C@@H]2Cn3c(ccc(-c4ccc(OC)cc4)c3=O)[C@H]1[C@@H](C(=O)OC)[C@@H]2CO	3.3	.	.	.	15.7
O=C1NC(=O)N(Cc2ccccc2)C(=O)/C1=C/C=C/c1ccco1	64.7*	-3.2	27.4	15.4	13.8
COc1cc2c(c(OC)c1OC)-c1ccc(SC)c(=O)cc1C(NC(C)=O)CC2 (centres undefined)	24.8	5.8	82.8*	48.4	-3.9
C/C=C/c1ccc([C@H]2[C@H]3CN(C(=O)Cc4ccncc4)CCCCN3[C@H]2CO)cc1	-7.5	.	7.6	.	-20.9
COc1cc(OC)c(OC)cc1/C=C1/C(=O)NC(=O)N(Cc2ccccc2)C1=O	3.3	-10.6	-13.3	11.7	9.5
COC(=O)C1=Nc2ccccc2/C1=C\c1c(O)n(-c2ccc(OC)cc2)c(=O)[nH]c1=O	.	34.7	.	64.6*	.
COC(=O)C1=C(c2ccc(OCc3ccccc3)cc2)C[C@@H]2CC[C@H]1N2C	-0.5	56.9*	-32.5	31.4	0.5
CC(C)c1ccc(N2C(=O)NC(=O)/C(=C\c3cnc(-c4ccccc4)nc3)C2=O)cc1	.	24.0	.	11.6	.
CC[C@@H](O)C[C@H]1CCC[C@@]2(C[C@@H]3OC(=O)/C=C/[C@@](C)(O)[C@@H](O)[C@H](C)[C@@H](O)[C@H](OC4CCC(N(C)C)C(C)O4)[C@@H](O)[C@](C)(O)CCCCC/C=C/[C@@H]4CC(C)(C)O[C@@]4(O)C[C@H](O2)[C@H]3C)O1 (some centres undefined)	5.1	48.1	?	60.5*	.
COC(=O)C1=C(c2ccc(OCc3ccccc3)cc2)C[C@@H]2CC[C@H]1N2C(=O)NCCCCc1ccccc1	11.4	12.3	61.7*	24.3	9.4
COC(=O)[C@H]1[C@H](CO)[C@H]2Cn3c(ccc(-c4ccccc4F)c3=O)[C@@H]1N2C(C)=O	-2.8	.	6.8	.	-7.2
Fc1ccc(CNCCc2ccccc2F)cc1	5.0	70.4*	0.8	29.7	-3.3
COc1ccc(C#Cc2ccc([C@H]3[C@@H](CO)N4CCCCN(C(=O)Cc5cccnc5)C[C@@H]34)cc2)cc1	-8.1	.	4.0	.	-9.5
COc1ccc(C#Cc2ccc([C@@H]3[C@H]4CN(C(=O)Cc5ccncc5)CCCCN4[C@H]3CO)cc2)cc1	.	.	0.3	.	4.2
CC12CC[C@H]3[C@@H](CCC4(O)C[C@H](O)CCC34/C=N/NC(=O)c3ccccc3F)C1(O)CCC2C1=CC(=O)OC1 (some centres undefined)	-1.7	-12.8	-18.5	95.4*	-6.4
NCCc1cc(O)c(O)cc1O	12.5	4.4	-8.1	56.4*!	7.1
COc1ccc(OC)c(-n2c(O)c(/C=C3\C(C)=Nc4ccccc43)c(=O)[nH]c2=O)c1	9.9	6.5	21.7	7.2	2.3
CC(=O)O[C@@H]1CC[C@]2(C)C3CC[C@]4(C)C(=O)[C@H](O)CC4C3[C@@H](OC(C)=O)C[C@H]2C1 (some centres undefined)	-8.7	30.3	-5.6	52.8*	29.4
COc1ccc(-c2ccc([C@@H]3[C@@H](CO)N4CCCCN(C(=O)Cc5ccccc5)C[C@H]34)cc2)cc1	.	.	119.3*	.	0.2
Cc1ccc(-c2cc(-c3ccccc3)cc(-c3ccccc3)[n+]2-c2ccccc2C(=O)O)cc1	20.5	21.3	77.2*	28.8	-2.3
O=C(Cc1ccccn1)N1CCCCN2[C@@H](CO)[C@@H](c3ccc(-c4ccc(F)cc4)cc3)[C@@H]2C1	5.5	.	89.2*	.	0.6
COc1cc2c(c(OC)c1OC)-c1ccc(C(=O)O)cc1[C@@H](NC(C)=O)CC2	-8.1	1.6	-2.4	-3.0	13.0
COC(=O)C1=Nc2ccccc2/C1=C\c1c(O)n(-c2ccc(Br)cc2)c(=O)[nH]c1=O	13.8	-2.4	16.6	58.6*	.
COC(=O)[C@H]1[C@H](CO)[C@H]2Cn3c(cccc3=O)[C@@H]1N2C(=O)C1CCCC1	4.5	.	.	.	19.0
COc1ccc(-c2ccc([C@H]3[C@@H](CO)N4CCCCN(C(=O)Cc5ccncc5)C[C@H]34)cc2)cc1	5.3	.	8.3	.	-6.5
SMILES	EWS-Fli block	TROY signal inh	PAX8 inh HTS	TWEAK-Fn14 inh	LGR2 inh
COC(=O)C1=C(c2ccccc2OCc2ccccc2)C[C@@H]2CC[C@H]1N2C	8.2	-9.3	3.6	-13.7	-6.7
COc1cc2c(c(OC)c1O)-c1ccc(OC)c(=O)cc1C(NC(=O)C(F)(F)F)CC2 (centres undefined)	36.8	19.8	79.6*	-16.7	5.8
O=c1[nH]c(=O)n(-c2ccccc2)c(O)c1/C=C1/C(c2ccccc2)=Nc2ccccc21	.	-34.7	-14.2	38.4	5.9
COc1cc(OC)c(OC)cc1/C=C1\C(=O)NC(=O)N(Cc2ccccc2)C1=O	9.6	55.2*	-8.8	7.9	1.8
CC12CC[C@H]3[C@@H](CCC4(O)C[C@H](O)CCC34/C=N/NC(=O)c3ccccc3O)C1(O)CCC2C1=CC(=O)OC1 (some centres undefined)	3.3	-7.3	13.5	-25.1	39.4
O=C(Cc1ccncc1)N1CCCCN2[C@H](CO)[C@H](c3ccc(C#CC4(O)CCCC4)cc3)[C@@H]2C1	.	.	12.4	.	12.8
O=C(Cc1ccccn1)N1CCCCN2[C@@H](CO)[C@H](c3ccc(-c4ccc(F)cc4)cc3)[C@@H]2C1	-1.8	.	-0.7	.	-40.6
C[n+]1c(-c2ccccc2)cc(-c2ccc(O)cc2)cc1-c1ccccc1	4.1	11.0	3.7	-2.3	7.4
COC(=O)C1=C(c2ccc(OCc3ccccc3)cc2)C[C@@H]2CC[C@H]1N2C(=O)NCCc1ccc(F)cc1	3.7	16.0	7.1	27.1	5.8
COC(=O)[C@H]1[C@H](CO)[C@H]2Cn3c(ccc(-c4cccc(C(=O)N(C)C)c4)c3=O)[C@@H]1N2CC1CC1	0.3	.	-5.9	.	7.6
C=C(C=O)CC1CC(O)[C@]2(C)OC3CC4OC5C[C@]6(C)O[C@]7(C)CCC8OC9C[C@]%10(C)OC%11C(C)=CC(=O)OC%11CC%10OC9C[C@@H](C)C8OC7CC6O[C@]5(C)CC5OC5C4OC3CC2O1 (some centres undefined)	.	89.1*	.	108.5*	.
COC(=O)C1=C(c2ccc(OCc3ccccc3)c(F)c2)C[C@@H]2CC[C@H]1N2C	-4.3	52.3*	-12.3	20.8	14.5
CC(=O)O[C@H]1CC[C@]2(C)C3CC[C@@]4(C)C(C[C@@H](O)[C@@H]4O)C3[C@@H](OC(C)=O)C[C@H]2C1 (some centres undefined)	3.9	2.9	5.2	-25.4	10.5
COc1c(O)cc2c(c1OC)-c1ccc(OC)c(=O)cc1C(NC(C)=O)CC2 (centres undefined)	37.5	14.4	76.9*	41.6	-10.7
CC(C)c1ccc(N2C(=O)NC(=O)/C(=C\C=C\c3ccco3)C2=O)cc1	73.7*	.	-1.5	.	-1.9

Source: PubChem BioAssay
